Screening results: PubChem BioAssay, National Center for Advancing Translational Sciences (NCATS)
BAZ2B inh = blocks human BAZ2B; 360,000 tested, 4.4% active; AlphaScreen BAZ2B-H3K14Ac peptide displacement; Potency, µM (highest dose often 114 µM), inactives show at the top dose activity change, negative = inhibition, hits mostly inhibitors; Q9UIF8; note: % is set by controls: 0 for no effect and ±100 for the full control effect; nearly all actives have a fitted effect of over 60% in size
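In this displacement format the biotinylated H3(5-23) peptide acetylated at Lys14 serves as ligand at 50 nM, with BAZ2B at 50 nM in PBS pH 7.4 containing 0.01% Tween-20. Donor and acceptor beads are 10 ug/mL final.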
JMJD2A Tudor = blocks the human JMJD2A Tudor domain; AlphaScreen JMJD2A-Tudor / H3K4me3 peptide binding; O75164; 390,000 tested, 4.4% active; Potency, µM (series often up to 114 µM), without a hit: at the top dose activity change, negative = inhibition, actives largely listed as inhibitors; AID 504339; note: % is set by controls: 0 for no effect and ±100 for the full control effect; nearly all actives have a fitted effect of over 50% in size
HP1b chromo inh = blocks HP1-beta chromodomain binding to methylated histone tails; P83916; AlphaScreen HP1-beta / biotin-H3K9me3 peptide binding; 390,000 tested, 0.56% active; Potency, µM (highest dose often 114 µM), without a hit: at the top dose activity change, negative = inhibition, usual class: inhibitors; note: nearly all actives have a fitted effect of over 70% in size
Target sequence (P83916 whole entry, looked up): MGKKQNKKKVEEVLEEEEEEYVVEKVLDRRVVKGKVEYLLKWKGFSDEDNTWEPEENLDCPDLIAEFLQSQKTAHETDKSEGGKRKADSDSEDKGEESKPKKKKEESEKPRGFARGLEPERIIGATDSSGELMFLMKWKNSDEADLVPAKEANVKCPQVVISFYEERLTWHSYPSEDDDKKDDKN
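Compound inhibition of the preformed complex between 50 nM HP1-beta and 50 nM biotinylated H3K9me3 peptide was read by AlphaScreen. Buffer was PBS pH 7.4 with 0.01% Tween-20. Incubations ran 30 min at room temperature, with 10 ug/mL donor/acceptor beads.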
G9a inh = inhibitors of human histone lysine methyltransferase G9a. Q96KQ7. G9a H3K9 monomethylation, AlphaScreen, 2 h. Potency, µM (top dose mostly 102 µM), for inactives: at the highest dose activity, negative = inhibition, hits mostly inhibitors. 350,000 tested, 8.8% active. AID 504332; note: % is set by controls: 0 for no effect and ±100 for the full control effect; nearly all actives have a fitted effect of over 75% in size
Target sequence (Q96KQ7 913-1193 limits assumed): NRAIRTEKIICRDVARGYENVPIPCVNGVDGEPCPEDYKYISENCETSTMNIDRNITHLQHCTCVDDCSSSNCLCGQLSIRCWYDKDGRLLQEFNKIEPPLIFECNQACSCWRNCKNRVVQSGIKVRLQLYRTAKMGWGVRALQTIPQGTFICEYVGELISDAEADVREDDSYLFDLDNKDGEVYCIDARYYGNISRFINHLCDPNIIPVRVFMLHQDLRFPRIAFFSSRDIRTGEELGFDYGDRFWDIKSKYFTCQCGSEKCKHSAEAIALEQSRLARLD
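Signal arises when biotinylated H3K9 peptide, once monomethylated, bridges streptavidin donor and antibody-captured acceptor beads. Enzyme at 20 nM was preincubated 15 min with test compounds; peptide 500 nM and SAM 20 uM then reacted for 2 h.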
Sfp PPTase inh = blocks B. subtilis Sfp PPTase activity; Biochemical Sfp PPTase activity, qHTS; Potency, µM, inactives show largest response in the series, negative = inhibition, actives largely listed as inhibitors; 310,000 tested, 3.5% active; AID 1490;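 note: the enzyme is Sfp with the accession as filed and its product quenches rhodamine fluorescence; 0% = enzyme reaction without inhibitor and -100% = no enzyme wells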
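Compounds were incubated with enzyme (final 15 nM) for 15 min at room temperature before substrate addition started the reaction. Fluorescence at 525 nm excitation, 598 nm emission was recorded immediately and after 30 minutes.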
L3MBTL1 inh = L3MBTL1 (human) inhibition | Q9Y468 | AlphaScreen L3MBTL1–H3K9me1 peptide binding | Potency, µM (doses to about 57.1 µM), without a hit: at the top dose activity, negative = inhibition, most hits filed as inhibitors | 230,000 tested, 0.66% active | AID 485360; note: % is set by controls: 0 for no effect and ±100 for the full control effect; nearly all actives have a fitted effect of over 60% in size
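AlphaScreen proximity signal between nickel-chelate acceptor and streptavidin donor beads (final 10 ug/mL) reports binding of 50 nM L3MBTL1 to 75 nM biotin-H3 K9me1 peptide; complex incubated with compounds 30 min at room temperature; cefsulodin titration as control.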
* = called active by the depositor; ? = inconclusive; . = not tested or not shown; [ ] = another dose, or the depositor's remark. In the library only some 12% were active in any assay of this set; here they are far more common. Calls come from the whole dose curve; as a rule, active = well fitted curve in the direction sought with a large enough effect; inconclusive = small, poorly fitted or top-dose-only effect, or another doubt; inactive = no such curve, though single readings can be large; an effect the other way counts as inactive or inconclusive. Potency is the fitted concentration of half-maximal effect.

SMILES | BAZ2B inh | JMJD2A Tudor | HP1b chromo inh | G9a inh | Sfp PPTase inh | L3MBTL1 inh
O=C1Cc2cc(NS(=O)(=O)c3ccc(Cl)cc3)cc3c2N1CCC3 | 2% | -19% | 16% | 4% | . | -5%
COc1ccc2c(c1)c1c(c(=O)n(-c3ccccc3C)c(=O)n1CC(=O)NCc1ccc(C)cc1)n2C | -15% | -11% | 33% | -17%[59 µM] | . | .
CN(C)S(=O)(=O)c1cccc(COC(=O)CNC(=O)c2ccc(Br)o2)c1 | -3% | -15% | 17% | 15%[0.501 µM] | . | 7%
COC(=O)[C@@]1(Cc2ccccc2)[C@H]2c3cc(C(=O)N4CCCC4)n(Cc4ccc(O)c(OC)c4)c3C[C@H]2CN1C(=O)c1ccccc1 | . | . | . | . | 2% | .
CCCCC(=O)N1CC(=O)Nc2ccc(F)cc2C1c1ccccc1 (centres undefined) | -30% | -26% | 59% | -30% | 11% | .
COc1ccc2c(c1)C(=O)[C@@H](OC(=O)NCc1ccc3c(c1)OCO3)[C@H](c1ccc(OC)c(Br)c1)O2 | -32% | . | . | -10% | -11% | -6%
COc1ccc(C2CC(=O)Oc3c(C(CCN4CCCCC4)c4ccc(N(C)C)cc4)c(OC)cc(OC)c32)cc1 (centres undefined) | 22µM* | 16µM* | ? | -105%[59 µM] | -10% | .
COc1ccc(S(=O)(=O)NC2(C(F)(F)F)NC(=O)N(CCc3ccccc3)C2=O)cc1 (centres undefined) | -13% | 0% | 35% | 45µM* | 19% | .
CC(C)c1ccc(/C=C2\SC(=S)N(CC(=O)NCCCN3CCOCC3)C2=O)cc1 | 32µM* | ? | ? | 79µM* | -29% | .
COC(=O)c1ccccc1NC(=S)NC(=O)C1CC1 | ? | -12% | 25% | 50µM* | -2% | .
CCOc1ccc(NC(=O)/C(C#N)=C/c2ccc(N3CCCC3)c(C)c2)cc1 | 2% | -9% | 17% | 2%[59 µM] | -8% | -16%
C/C(=N\NC(=S)Nc1ccc(C)cc1)c1cccc(N)c1 | ? | ? | -25% | 45µM* | 29% | -14%
CCC(=O)NCCC(c1ccco1)c1ccccc1OC (centres undefined) | -2% | -9% | 41% | -19%[59 µM] | 11µM* | -1%
COCCN1C(=O)C(=O)/C(=C(/O)c2ccc(S(=O)(=O)N3CCOCC3)cc2)C1c1ccc(O)cc1 (centres undefined) | ? | 3% | 17% | 71µM* | ? | 2%
Oc1ccc(-c2csc(Nc3ccccn3)n2)cc1O | 40µM* | 56µM* | 14µM* | 11µM* | 45µM* | ?
CCN(CC)CCCn1c2c(c(SCC(=O)Nc3cccc4ccccc34)nc1=O)CCC2 | 12% | -17% | 13% | 40µM* | . | -2%
O=C(O)/C=C/c1ccc([N+](=O)[O-])o1 | 56µM* | 35µM* | 50µM* | 22µM* | 12% | ?
Cc1ccc(C(=O)Nc2cccc(C(=O)NC3CCCCC3)c2)cc1 | . | -8% | 12% | . | . | .
CC(C)c1ccc(-c2cc(C(=O)NN3CCN(C)CC3)c3ccccc3n2)cc1 | -35% | ? | -4% | 50µM* | 40µM* | -8%
O=C(NCCc1ccc(Cl)cc1)c1ccc2[nH]c(=O)c(=O)[nH]c2c1 | -10% | -18% | 19% | 2% | 5% | .
CC1C(=O)C(=O)C=CN1C (centres undefined) | . | . | . | ? | 45µM* | .
COCCCN1C(=O)C(=O)/C(=C(/O)c2ccc(OC(C)C)cc2)C1c1ccc(O)c(OC)c1 (centres undefined) | 7% | 50µM* | -7% | 56µM* | 15% | 1%
Cc1ccc(Nc2nc(N)nc(CN3CCN(C)CC3)n2)cc1C | 12% | . | . | ? | -7% | 8%
Cc1ccc(-c2ccc(NC(=O)C3C4C=CC(C4)C3C(=O)O)cc2)o1 (centres undefined) | ? | -32% | 14% | 16µM* | 2.2µM* | .
COc1ccc(/C=C2\SC(=S)N(CCCC(=O)N3CCOCC3)C2=O)cc1 | . | 50µM* | -36% | . | . | .
SMILES | BAZ2B inh | JMJD2A Tudor | HP1b chromo inh | G9a inh | Sfp PPTase inh | L3MBTL1 inh
O=c1cc(CO)oc(CN2CCN(CCO)CC2)c1O | -30% | 2.8µM* | -2% | ? | -26% | .
CCC1OC(=O)C[C@@H](O)[C@H](C)[C@@H](OC2OC(C)CC(N(C)C)C2O)[C@@H](CC=O)C[C@@H](C)C(=O)/C=C/[C@]2(C)OC2C1C (some centres undefined) | . | . | . | 0%[12.7 µM] | -1% | .
CCOC(=O)c1cc(-c2ccccc2)n(CCCC(=O)Nc2ccccc2C)c1C | -10% | -33% | 7% | -33%[59 µM] | . | .
COc1ccc(S(=O)(=O)N2CCN=C2SCc2cccc(C)c2)cc1 | 22% | 27% | 80% | 173% | 1% | .
CC(C)n1c(=O)c2c(O)cc(=O)oc2c2ccccc21 | -2% | 50µM* | 2% | -9%[0.0925 µM] | -1% | -13%
Cc1ccc(NC(=O)C2(S(=O)(=O)c3ccc(Cl)cc3)CC2)cc1 | 5% | 13% | 39% | 9% | 16% | .
COc1ccc(CNC(=O)C2CC=CCC2C(=O)O)cc1OC (centres undefined) | 17% | -1% | 15% | 24%[59 µM] | -16% | 6%
CCOc1ccc(Nc2nc3cc(Cl)c(Cl)cc3nc2-n2nc(C)cc2C)cc1 | 4% | 15% | 56% | 1%[59 µM] | . | .
O=C(CNc1cc(S(=O)(=O)N2CCCC2)ccc1OCC(F)(F)F)Nc1ccc(SC(F)F)cc1 | -7% | -23% | 31% | ? | 18% | 2%
CN(C)c1ncc2nc(-c3cc(F)cc(F)c3)c(=O)n(CCc3ccccc3)c2n1 | . | . | . | 6%[0.501 µM] | -19% | .
Cc1ccc(S(=O)(=O)NCC(c2ccc(N(C)C)cc2)N2CCc3ccccc32)cc1 (centres undefined) | 6.3µM* | 14µM* | ? | 11µM* | . | .
COc1cc(CN(C(=O)c2ccco2)C2CCS(=O)(=O)C2)cc(OC)c1OC (centres undefined) | -14% | 0% | 22% | -8% | 5% | .
C(/C=C/c1ccccc1)=N/N1CCN(c2ccccc2)CC1 | -7% | -24% | -5% | ? | 4% | -1%
Cc1ccc(-n2nc(C(=O)N3CCN(c4ccccc4F)CC3)c3c4ccccc4n(C)c3c2=O)cc1 | . | -3% | 33% | -1%[59 µM] | . | .
Cc1ccc(C(=O)N(Cc2ccc3c(c2)OCO3)Cc2nc3ccccc3c(=O)[nH]2)cc1 | ? | -35% | 4% | -4% | -3% | .
COc1ccc(Cl)cc1S(=O)(=O)NC(C)C(=O)NCc1ccc2c(c1)OCO2 (centres undefined) | 3% | 50µM* | 8% | 13% | -4% | .
COc1ccc(-c2csc(NC(=O)CCn3cnc4ccccc4c3=O)n2)cc1OC | -36% | -20% | 1% | 13%[0.501 µM] | -29% | -2%
CC(=O)c1c(C)[nH]c(=S)c(C#N)c1-c1ccc(Cl)cc1 | -18% | ? | 14% | 4.5µM* | ? | -6%
